# Most compounds without a hit are left out; they make up all but 4.3% or so of the library.
# ADAM17 inh = ADAM17 inhibitors, primary screen, biochemical, QFRET; recombinant ADAM17, EDANS/DABCYL FRET peptide cleavage; inhibition, % at 6.95 µM; 370,000 tested, 0.83% active;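 active means inhibition above the mean of compounds lying between control limits plus 3 SD, set per campaign, cut at about 8.5% in these data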;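 further: 0% = DMSO-only wells as the low control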
# HGIII-sPLA2 inh = human group III sPLA2 inhibitors, primary screen, biochemical, QFRET, BODIPY PC-A2 liposome substrate; Group 3 secretory phospholipase A2 (Homo sapiens), Q9NZ20; QFRET BODIPY PC-A2 liposome hydrolysis, fluorescence; inhibition, % at 12.2 µM; 370,000 tested, 0.56% active;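 active means inhibition above mean plus 3 SD of compounds lying within the high and low control bounds, cut at about 19% in these data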;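 further: 0% = median of test compound wells and 100% = no enzyme DMSO wells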
# Target sequence (Q9NZ20 whole entry, looked up): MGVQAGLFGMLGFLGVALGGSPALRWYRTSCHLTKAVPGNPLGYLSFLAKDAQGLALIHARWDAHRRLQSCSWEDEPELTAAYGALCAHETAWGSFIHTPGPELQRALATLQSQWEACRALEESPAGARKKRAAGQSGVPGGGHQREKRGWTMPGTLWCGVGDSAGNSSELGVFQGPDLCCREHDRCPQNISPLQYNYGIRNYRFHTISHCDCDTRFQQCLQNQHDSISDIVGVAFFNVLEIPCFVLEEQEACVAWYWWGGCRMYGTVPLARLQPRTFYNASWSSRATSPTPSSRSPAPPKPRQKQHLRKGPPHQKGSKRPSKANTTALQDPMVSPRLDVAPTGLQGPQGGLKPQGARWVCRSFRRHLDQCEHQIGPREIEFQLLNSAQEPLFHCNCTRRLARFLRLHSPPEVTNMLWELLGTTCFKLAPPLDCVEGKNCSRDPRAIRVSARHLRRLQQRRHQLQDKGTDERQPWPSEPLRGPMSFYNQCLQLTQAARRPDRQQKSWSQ
# ADAM10 inh = human ADAM10 inhibitors, primary screen, biochemical, QFRET, HTS; Disintegrin and metalloproteinase domain-containing protein 10 (Homo sapiens), O14672; recombinant ADAM10, EDANS/DABCYL FRET peptide cleavage, 3 h; inhibition, % at 7 µM; 370,000 tested, 0.62% active; AID 720582, 2013;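 active means inhibition above a per-campaign cutoff equal to the mean of compounds falling between control-based bounds plus 3 SD, cut at about 20% in these data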;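 further: 0% = DMSO wells while the 100% control is not disclosed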
# FAS-TE inh = FAS thioesterase domain inhibitors, primary screen, biochemical, fluorescence intensity, uHTS; Fatty acid synthase (Homo sapiens), P49327; recombinant FAS-TE, OMFH fluorogenic substrate, fluorescence endpoint; inhibition, % at 15 µM; 360,000 tested, 0.67% active;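 active means compounds whose normalised, plate-corrected inhibition of enzyme fluorescence in the single-dose primary screen is 50% or more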;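 further: 0% = DMSO with enzyme and 100% = substrate without enzyme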
# GRIN3A LBD mod = binders of NR3A ligand-binding domain, primary screen, biophysical, differential scanning fluorimetry, uHTS; NR3A LBD differential scanning fluorimetry, Tm shift; 0% = protein alone, 100% = glycine-bound protein; Tm shift relative to glycine control, % at 25 µM; 340,000 tested, 2.5% active; Glutamate receptor ionotropic, NMDA 3A (GRIN3A) ligand-binding domain;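 active means melting temperature shift of at least 10% of the positive control shift, at one fixed dose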
# An asterisk follows results filed as active; i = inactive; . = no result given; ! = not active in a repeat.
SMILES,ADAM17 inh,HGIII-sPLA2 inh,ADAM10 inh,FAS-TE inh,GRIN3A LBD mod
O=C(CNC(=S)N(CCCN1CCOCC1)Cc1cccs1)NCCCN1CCOCC1,-0.8,0.3,3.7,-15.3,-7.0
CCOC(=O)c1cnc2ccc(OC)cc2c1NCc1ccccc1,-11.3,1.3,-50.5,-1.0,4.1
O=C(Nc1ccc(C(F)(F)F)cc1)OC1CC2CC1[C@H]1CCCCN1C2 (some centres not stated),-1.1,4.2,-2.5,.,.
CCOc1ccc(Nc2nc(N)c3ccccc3n2)cc1,-2.9,2.9,0.1,0.8,27.6*
COC(=O)c1ccc(NC(=O)Nc2ccc(F)cc2F)cc1,-0.6,-14.1,14.4,-2.0,5.4
Cc1[nH]n(-c2cccc([N+](=O)[O-])c2)c(=O)c1-c1ccccc1,-2.9,-13.7,4.1,7.0,-5.7
O=C(N[C@H](Cc1ccccc1)C(=O)NCC1CCCCC1)[C@H]1O[C@@H](n2ccc(=O)[nH]c2=O)[C@H](O)[C@@H]1O,-0.8,7.0,-12.9,.,.
COc1ccc(/C=C2\Cc3ccccc3C2=O)cc1OC,-3.6,-0.1,-3.8,1.1,13.3*
O=[N+]([O-])c1ccc(SCCc2ccncc2)cc1,-1.7,1.5,2.2,4.3,11.4*!
O=C(N/N=C\c1ccc(-c2cccc(Cl)c2)o1)C(=O)NC1CCCC1,-1.2,3.7,-8.8,0.1,23.9*
CN(CCc1ccccc1)C(=O)CC1C(=O)NCCN1Cc1ccccn1 (configuration not stated),-14.9,-6.6,-39.0,-5.1,.
CCN1C(=O)[C@H]2[C@@H](c3ccc(C)cc3)N[C@]3(CCCN(Cc4ccc(C(F)(F)F)cc4)C3=O)[C@H]2C1=O,-3.5,2.5,-18.6,3.4,.
Cc1c(Cl)c([N+](=O)[O-])nn1CCCC(=O)Nc1cccc(Cl)c1Cl,0.6,14.5,-6.5,47.0,-22.1
Nc1c(C(=O)Nc2ccccc2F)sc2nc(-c3cccnc3)ccc12,-6.3,-13.5,-14.8,0.5,14.6*
COc1ccc(S[C@]2(C(=O)N3CCN(C(C)=O)CC3)CC(=O)N(C(=O)c3ccccc3)[C@@H]2c2ccc(OC)cc2)cc1,-3.8,-2.7,-4.9,.,.
NC(=O)c1ccc(NS(=O)(=O)c2ccc(Br)s2)cc1,1.4,-6.2,6.5,-4.3,-14.2
CCCCNC(=S)NCC(c1ccccc1)c1c[nH]c2ccccc12 (configuration not stated),8.0,-19.9,13.2,14.6,29.9*
O=C(c1ccc(N2CCCC2=O)cc1)N1CCOCC1,-2.2,6.8,8.5,-2.9,0.9
ON=C1c2ccccc2-c2ccc(F)cc21,0.3,-33.4,7.2,-58.9,-1.6
O=C(CC1C(=O)NCCN1C(=O)Nc1ccc(C(F)(F)F)cc1)Nc1ccc(F)cc1 (configuration not stated),5.5,-3.1,9.2,18.5,14.2*
COC(=O)c1cc(-c2cccc(C#N)c2)c(=O)n2c1CCC2,-17.9,15.7,-45.4,.,.
CC(NC(=O)OCc1ccccc1)C(=O)NCC1CCCO1 (configuration not stated),-1.9,3.5,-2.7,-10.2,-0.5
COC(=O)CCCn1cc(CN2CC=CS2(=O)=O)nn1,-5.3,1.7,-6.7,.,.
O=C(CSc1ccc(Cl)cc1)OCc1nnc(-c2ccccc2)o1,-3.0,0.8,-1.6,-0.7,18.7*
Cc1cccc(N2CCN(CC(=O)Nc3ccccc3[N+](=O)[O-])CC2)c1C,-2.1,2.8,1.1,26.5,15.3*
SMILES,ADAM17 inh,HGIII-sPLA2 inh,ADAM10 inh,FAS-TE inh,GRIN3A LBD mod
COc1ccc(CC2(C)OC(c3ccc(Cl)cc3)=NN2C(C)=O)cc1 (configuration not stated),-17.3,-7.8,-46.5,26.1,13.4*
COc1cccc(NC(=O)NC2CCCCN(Cc3ccc(C)cc3)C2=O)c1 (configuration not stated),1.5,7.5,3.7,.,.
COc1ccccc1/C=C1\SC(=S)N(CCC(=O)NCCc2ccc(O)cc2)C1=O,-3.1,-2.2,-5.6,45.8,-1.0
CCOc1ccc(/C=N/NC(=O)c2[nH]ncc2Br)c(O)c1,-10.8,-6.5,-20.7,-19.9,26.7*
O=C(Nc1nnc(Cc2ccc(Cl)cc2)s1)c1cccs1,-1.9,-0.7,2.4,-7.9,12.3*
CC(=O)c1c(C)[nH]c(C(=O)Nc2ccccc2C)c1C,-5.7,7.6,-2.3,.,.
CC(C)C(=O)Nc1nnc(SCC(=O)Nc2ccc3c(c2)OCO3)s1,0.3,6.0,10.7,-3.2,36.5*
FC(F)(F)Sc1ccc(NC(=S)NCc2ccccc2)cc1,5.7,1.6,19.5,30.2,19.9*
COc1ccc(C(=O)NCc2cnn(C)c2)cc1OC1CCN(C(C)C)CC1,-3.9,3.4,1.4,-7.1,0.3
COc1ccc(/C=C/C(=O)Nc2cc(C)nn2-c2nc3ccccc3[nH]2)cc1,-0.5,9.7,-1.8,7.1,1.0
O=C(O)c1ccc(NS(=O)(=O)c2ccc(N3CCCC3)c([N+](=O)[O-])c2)cc1,-3.2,-0.7,-4.0,-5.0,10.0*
Cc1ccc(-c2nn(-c3ccccc3)cc2/C=C/C(=O)Nc2nccs2)cc1,-4.0,-5.2,-12.8,0.3,24.3*
Cc1cc(S(=O)(=O)N2CCC3(CC2)OCCO3)c(C)cc1Cl,0.7,-4.7,-0.9,7.7,2.2
Cc1nnn(-c2nonc2N)c1C(=O)N/N=C/c1ccccc1O,2.3,1.1,0.2,-1.9,29.9*
CC(=O)Nc1ccc(NC2=Nc3ccccc3N3C2=Nc2c(c(C)nn2-c2ccccc2)C3c2ccccc2)cc1 (configuration not stated),0.7,6.7,3.9,46.0,8.0
C=C(C)C(O)Cc1c(OC)ccc(C(=O)/C=C/c2ccc(O)cc2)c1O (configuration not stated),0.9,-26.7,-1.7,-3.9,25.0*
C/C(CC(=O)Nc1ccc2c(c1)OCCO2)=N\NC(=O)c1cccc(O)c1,2.0,-23.0,6.0,-3.1,-1.8
Cc1ccccc1CN1CCCCC(NC(=O)C2CCC2)C1=O (configuration not stated),3.0,3.1,1.2,.,.
CC(OC(=O)c1ccc(NC(=O)CC#N)cc1)C(=O)Nc1nc(-c2ccccc2)cs1 (configuration not stated),4.5,-45.4,10.6,19.1,20.8*
COC(=O)[C@H]1C[C@@]2(n3ccc4ccccc43)c3ccccc3N(S(=O)(=O)c3ccccc3)[C@H]2N1C(=O)CNC1CCCCC1,-0.6,1.5,-0.8,.,.
COc1ccc(NC(=S)Nc2cc(C)[nH]n2)cc1Cl,-1.9,18.9,-3.0,-3.3,12.1*
FC(F)(F)c1cccc(N2CCN(c3ccc4nnc(-c5ccccc5)n4n3)CC2)c1,2.2,6.5,-1.7,30.2,22.2*
CC(C)CC1NC(=O)N(CC(=O)Nc2ccc(OC(F)F)cc2)C1=O (configuration not stated),-5.7,2.7,-14.8,-4.2,27.0*
NS(=O)(=O)c1ccc(N/N=C/c2ccc(O)c(O)c2O)c([N+](=O)[O-])c1,0.8,13.8,8.7,5.3,-5.4

# Assay outcomes from PubChem BioAssay.
